The source of these data is PubChem BioAssay (NCI).

Where “and” joins values, the source holds several entries; their conditions need not be identical. Equal entries are not always repeated. This is part of a sample that, as a whole, favours compounds with a hit. Of some 79,000 tested, about 15% had one in any assay. Unmarked numbers belong to inactive results. Calls of active or inactive are those of the source. No stated cut-off is given here; in the data, active means growth inhibition above about 70%; inactive means the rest.

One test is described as follows: NCI Yeast Anticancer Drug Screen. Data for the mec2-1 strain (AID 157). The following applies: S. cerevisiae mec2-1 strain, at 5.0 µM (retest, dose inferred, filed as 0.5), active compounds read high. On the procedure:
Growth inhibition of yeast strains with defined genetic alterations is measured as a screen for potential anti-cancer activity. Selected strains with alterations in DNA damage repair or cell cycle control were exposed to compounds and growth inhibition was measured relative to vehicle treated controls. The strain used in this assay is mec2-1
`COC(=O)[CH2][Sn]([CH2]C(=O)OC)([c]1ccccc1)[c]1ccccc1`: the growth inhibition is 79% (active).

In the case of `O=C1C=C(Cl)C(=O)C(Cl)=C1`, the growth inhibition is 23%.

As to `CNP1(=O)OC(c2ccccc2)=CCN1CCCl` (configuration not stated), the growth inhibition is -2%.

Turning to `Cc1nnc2n1-c1ccc(Cl)cc1C(c1ccccc1)=[N+]([O-])C2`, the growth inhibition is -3%.

For `CCCCSc1ccc(C(SCCN(CC)CC)c2ccccc2)cc1` (configuration not stated), the growth inhibition is 11%.

As to `O=[N+]([O-])c1ccc(C2C3CC4C(OOC42)C3I)cc1` (configuration not stated), the growth inhibition was 0%.

In the case of `CC(C)(C)[Si](OC(=O)N(CCCl)CCCl)(c1ccccc1)c1ccccc1`, the growth inhibition was 10%.

`N#Cc1cc([N+](=O)[O-])c(Cl)c([N+](=O)[O-])c1`: the growth inhibition is 46%.

Still in this test, the particulars now being: S. cerevisiae mec2-1 strain, at 50.0 µM (retest, dose inferred, filed as 5.0), active compounds read high.
In the case of `COC(=O)[CH2][Sn]([CH2]C(=O)OC)([c]1ccccc1)[c]1ccccc1`, the growth inhibition is 99% (active).

Take `O=C1C=C(Cl)C(=O)C(Cl)=C1`: the growth inhibition is 99% (active).

`CNP1(=O)OC(c2ccccc2)=CCN1CCCl` (configuration not stated): the growth inhibition was 10%.

Turning to `Cc1nnc2n1-c1ccc(Cl)cc1C(c1ccccc1)=[N+]([O-])C2`, the growth inhibition was -9%.

As for `CCCCSc1ccc(C(SCCN(CC)CC)c2ccccc2)cc1` (configuration not stated), the growth inhibition was 100% (active).

Consider `O=[N+]([O-])c1ccc(C2C3CC4C(OOC42)C3I)cc1` (configuration not stated), for which the growth inhibition was 9%.

For the molecule `CC(C)(C)[Si](OC(=O)N(CCCl)CCCl)(c1ccccc1)c1ccccc1`, the growth inhibition was 76% (active).

For the molecule `N#Cc1cc([N+](=O)[O-])c(Cl)c([N+](=O)[O-])c1`, the growth inhibition is 99% (active).

Still in this test, the particulars now being: S. cerevisiae mec2-1 strain, at 50.0 µM, active compounds read high.
For the molecule `CCOP(=S)(OCC)Oc1ccccc1`, the growth inhibition was -14.5%.

Consider `O=[N+]([O-])c1ccccc1-c1ccccc1`, for which the growth inhibition is -27.8%.

Regarding `C[N+](C)(C)Cc1ccc2ccccc2c1Br`, the growth inhibition is 7.05%.

Consider `COC(=O)[CH2][Sn]([CH2]C(=O)OC)([c]1ccccc1)[c]1ccccc1`, for which the growth inhibition was 88.5% (active).

For `CC1=CC(C)=Nc2ccc(C)cc2N1`, the growth inhibition is -0.6%.

With `O=C1C=C(Cl)C(=O)C(Cl)=C1`, the growth inhibition is 99.3% (active).

In the case of `CC(=O)OC1(C#N)CC2OC1C1NC21` (configuration not stated), the growth inhibition is -8.8%.

Regarding `CNP1(=O)OC(c2ccccc2)=CCN1CCCl` (configuration not stated), the growth inhibition was 47.6%.

As to `CCOP(=O)(OCC)Oc1cc(C)c(Cl)c(C)c1`, the growth inhibition was -16.7%.

Turning to `Cc1nnc2n1-c1ccc(Cl)cc1C(c1ccccc1)=[N+]([O-])C2`, the growth inhibition was -0.7%.

As for `CC1NC1c1ccccc1` (configuration not stated), the growth inhibition was -29.3%.

On to `CCOC(=O)C(=O)C1CCNC1=O` (configuration not stated), for which the growth inhibition is 3.35%.

With `CC1=NCCN=C(C)C1[N+](=O)[O-]`, the growth inhibition was 10.9%.

For the molecule `O=C([O-])CC(=O)[O-].[Cu+2].[OH3+].[OH3+]`, the growth inhibition was 11.2%.

Take `O=C(O)C(=O)C(Cl)Br` (configuration not stated): the growth inhibition was -8.75%.

`CCCCSc1ccc(C(SCCN(CC)CC)c2ccccc2)cc1` (configuration not stated): the growth inhibition was 99.8% (active).

On to `Cn1c(=O)c2ncnnc2n(C)c1=O`, for which the growth inhibition is 22.9%.

Consider `O=C(Nc1ccccc1Cl)Oc1c(Cl)cc(S(=O)(=O)F)cc1Cl`, for which the growth inhibition was 33.6%.

On to `CCOP(=O)(OCC)/C(C#N)=C/c1cn(C)cn1`, for which the growth inhibition is 1.95%.

`O=[N+]([O-])c1ccc(C2C3CC4C(OOC42)C3I)cc1` (configuration not stated): the growth inhibition was 18.1%.

With `CC1(C)CC(O)CC(C)(C)N1O`, the growth inhibition was 15.8%.

For the molecule `CC(C)(C)[Si](OC(=O)N(CCCl)CCCl)(c1ccccc1)c1ccccc1`, the growth inhibition is 20.8%.

As for `CCC1(CC)COP(=S)(S)OC1`, the growth inhibition was -17.8%.

For `N/C(=N\S(=O)(=O)c1ccccc1)N[N+](=O)[O-]`, the growth inhibition is -1.15% and -8.9%.

With `CCC[CH2][Sn]([CH2]C)([CH2]C)[CH2]C`, the growth inhibition is 17.8%.

Turning to `N#Cc1cc([N+](=O)[O-])c(Cl)c([N+](=O)[O-])c1`, the growth inhibition was 93% (active).
